Five molecules from PubChem BioAssay (NCATS) can be followed below.

Assay [1] is described as follows: Cell Viability - SK-N-SH (AID 435; calls by dose curve;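 also: potency is read from the fitted curve at half-maximal effect; compound exposure lasted 40 h at 37 °C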). The following applies: SK-N-SH neuroblastoma cell viability qHTS. In a few lines: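 SK-N-SH neuroblastoma cells (1500/well) treated 40 h at 37 °C in complete medium; viability read as cellular ATP by CellTiter-Glo luminescence. Normalized to DMSO and 100 uM tamoxifen; AC50 from Hill fits of qHTS concentration-response.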
For orientation: In qHTS, concentration-response curves come from the screen itself.

Assay [2] deals with Mitogen-activated protein kinase 10 (Mus musculus) (UniProt Q61831). In words: JNK3 AlphaScreen Assay (AID 530; active = well fitted curve in either direction with a large enough effect, not every such curve was filed as active;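 also: kinase came from lysate of stimulated human HepG2 cells; signal reports phosphorylation of biotinylated GST-cJun 1-79 at Ser73 with 10 µM ATP; % is scaled to controls: 0 for no effect and ±100 for the full control effect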). To be noted: JNK3 lysate, c-Jun phosphorylation; series mostly up to 57.1 µM. In a few lines:
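Inhibitors reduce antibody binding to phosphorylated biotin-cJun, lowering AlphaScreen luminescence. Lysates from HepG2 cells pre-activated by IL-1beta plus TNF-alpha supplied JNK3; compounds were titrated.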
In general terms: In Alpha technology, singlet oxygen from a donor bead excites a nearby acceptor bead.

Assay [3] is described as follows: Cell Viability - SH-SY5Y (AID 544). Also: nearly all actives have a fitted effect of over 55% in size. To be noted: SH-SY5Y neuroblastoma cell viability; viability change, negative = cytotoxic: at 92.2 µM (top of the series). In a few lines: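 SH-SY5Y human neuroblastoma cells (1500/well) incubated 5 h, then compound-treated 40 h at 37 °C in complete medium. Viability read as intracellular ATP by CellTiter-Glo luminescence after 20 min; AC50 from Hill-equation fits of qHTS concentration-response.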

The nature of assay [4]: Cell Viability - Renal Proximal Tubule (AID 545). Also: nearly all actives have a fitted effect of over 40% in size. The following applies: renal proximal tubule cells viability; series mostly up to 91.7 µM. In a few lines: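 Rat renal proximal tubule primary cells, 1000/well, exposed to compounds for 40 hr at 37 °C in complete medium; cellular ATP read by CellTiter-Glo luminescence. AC50 from concentration-response fitted with standard Hill equation.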

A short description of assay [5]: Cell Viability - Mesenchymal (AID 546).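 Also: cells exposed to compound for 40 hours before reading.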 The following applies: mesenchymal cells viability, qHTS; series mostly up to 91.7 µM. In a few lines:
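Normal human renal glomerulus-derived kidney mesenchymal cells, 1000 per well in complete medium, were treated with compounds for 40 hr at 37 °C. Viability was read as intracellular ATP by CellTiter-Glo luminescence; AC50 values came from Hill-equation fits of qHTS concentration-response data.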

The nature of assay [6]: Cellular Toxicity (caspase-3) HepG2 (AID 654).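 Also: cells exposed to compound for 16 hours before reading; 0% = DMSO alone and 100% = caspase signal from 100 µM tamoxifen.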 The following applies: HepG2 caspase-3 activation, luminescence, 0% = DMSO only, 100% = tamoxifen; series mostly up to 92.2 µM. In a few lines:
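HepG2 cells (1500/well) were treated 16 h at 37 °C in complete medium, then caspase 3/7 activity was read by Caspase-Glo luminescence. Data were normalized to DMSO and 100 uM tamoxifen; AC50 came from Hill-equation fits of qHTS concentration-response.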

The nature of assay [7]: Cellular Toxicity (caspase-3) SHSY5Y (AID 657). The following applies: SH-SY5Y caspase-3 activation, DMSO zero, 10 µM staurosporine = 100%; series mostly up to 91.7 µM. In a few lines: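 SH-SY5Y human neuroblastoma cells, 1500/well, exposed to compound for 16 hours at 37 °C in complete medium. Caspase-3/7 activity read by Caspase-Glo luminescence after 1 hr at room temperature, normalized to DMSO and 10 uM staurosporine; AC50 from Hill fit.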

Assay [8] in a line: Cellular Toxicity (caspase-3) N2a (AID 665).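 Also: compound exposure lasted 16 h at 37 °C before readout.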 The following applies: N2a cells, luminescence, normalized: DMSO 0%, 10 µM staurosporine 100%; series mostly up to 92.2 µM. In a few lines: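 Mouse N2a neuroblastoma cells, 1500 per well, treated 16 h at 37 °C in complete medium; caspase-3/7 activity by Caspase-Glo luminescence after 1 h. Normalized to DMSO and 10 uM staurosporine; AC50 from Hill fits.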

Assay [9] can be described thus: MultiTox-Fluor Cytotoxicity Assay - LYMP1-002 - Live Cells (AID 955). Also: % is scaled to controls: 0 for no effect and ±100 for the full control effect. To be noted: LYMP1-002 lymphoblastoid live-cell protease fluorescence viability; series mostly up to 46.1 µM. In a few lines:
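Human lymphoblastoid LYMP1-002 cells, 2500/well, treated 16 h at 37 C in complete medium. Live-cell protease activity via GF-AFC fluorescence (Ex/Em 405/510) after 60 min reagent incubation; AC50 from Hill fits.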

A short description of assay [10]: Cell Viability - LYMP2-025 (AID 976).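 Also: plate controls were DMSO only for no effect and tetraoctylammonium bromide control for full effect.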 The following applies: LYMP2-025 lymphoblastoid cell viability; series mostly up to 92.2 µM. In a few lines: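 Human lymphoblastoid LYMP2-025 cells, 2500/well, exposed 24 h at 37 C in complete medium in 1536-well qHTS. Viability as cellular ATP by CellTiter-Glo luminescence; AC50 from Hill fits of concentration-response data.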

Assay [11] can be described thus: Cell Viability - LYMP2-008 (AID 980). Also: % is scaled to controls: 0 for no effect and ±100 for the full control effect; nearly all actives have a fitted effect of over 60% in size. To be noted: LYMP2-008 lymphoblastoid cell viability, qHTS; series mostly up to 92.2 µM. In a few lines: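 LYMP2-008 lymphoblastoid cells (2500/well) plated 5 h, then treated 24 h at 37 C in complete medium. Viability read as intracellular ATP by CellTiter-Glo luminescence after 30 min at room temperature; AC50 from Hill fits.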

The nature of assay [12]: Cell Viability - LYMP2-012 (AID 982).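 Also: cellular ATP by luciferase luminescence where a drop means cytotoxicity; cells exposed to compound for one day before reading; 0% = DMSO only and full loss = 92 µM tetraoctylammonium bromide; nearly all actives have a fitted effect of over 55% in size.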 To be noted: LYMP2-012 lymphoblastoid cell viability qHTS; series mostly up to 92.2 µM.
Assay [13] can be described thus: Cell Viability - LYMP1-002 - Assay at 24 hr (AID 993). Also: % is scaled to controls: 0 for no effect and ±100 for the full control effect. The following applies: LYMP1-002 lymphoblastoid cells viability; series mostly up to 92.2 µM. In a few lines: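 Human lymphoblastoid LYMP1-002 cells (2500/well) treated 24 h at 37 °C; viability as intracellular ATP by CellTiter-Glo luminescence. Tetraoctylammonium bromide as positive control; AC50 from Hill-equation fits of qHTS concentration-response.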

In assay [14] the target is Peroxisome proliferator-activated receptor gamma (Homo sapiens) (UniProt P37231). Nature of the assay: qHTS assay for small molecule agonists of peroxisome proliferator-activated receptor gamma signaling (AID 588536; active = well fitted curve in the direction sought with a large enough effect in the signal ratio, with a control signal flat, not every such curve was filed as active; the % refers to the signal ratio;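 also: 0% = DMSO basal wells and 100% = rosiglitazone at 2 µM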). The following applies: HEK293 PPARg-UAS-bla, beta-lactamase ratio, 16 h, percent of rosiglitazone response, DMSO as zero; series mostly up to 76.7 µM. In a few lines:
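PPAR-gamma-UAS-bla HEK293 cells in medium with 1% charcoal/dextran-treated FBS were exposed to compounds for 16 h at 37 C. Beta-lactamase activity was read with CCF4 substrate (405 nm excitation, 460/530 nm emission).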

The target in assay [15] is Retinoic acid receptor RXR-alpha (Homo sapiens) (UniProt P19793). Nature of the assay: qHTS assay for small molecule antagonists of retinoid X receptor alpha signaling (AID 588546; active = well fitted inhibition curve with a large enough effect in the signal ratio, with a control signal flat, not every such curve was filed as active; the % refers to the signal ratio; also: % is scaled to controls: 0 for no effect and ±100 for the full control effect). The following applies: HEK293T RXRa-UAS-bla, beta-lactamase ratio, antagonist mode. In a few lines: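 Beta-lactamase reporter inhibition, read as CCF4 fluorescence ratio (ex 405, em 460/530 nm) after 2 h at RT. HEK293T UAS-bla cells, 2500/well, were stimulated with 9-cis-RA at 500 or 100 nM final alongside test compound for 18 h at 37 C.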

Assay [16] in a line: qHTS assay for environmental chemicals that activate the Aryl hydrocarbon Receptor (AhR) signaling pathway (AID 651777). Also: nearly all actives have a fitted effect of over 15% in size. Also: potency is read from the fitted curve at half-maximal effect. As to activation: % of control where 0% means no effect. To be noted: 1A2-DRE human hepatoma cells, luciferase, 24 h; activation: hits give high values. In a few lines: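 AhR activation is scored as a rise in luciferase from a stable DRE–CYP1A2 promoter construct in human hepatoma cells. Treatment lasts 24 hr at 37 C; detection uses One-Glo after 30 min at room temperature.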

Assay [17] deals with Nuclear receptor subfamily 1 group I member 2 (Rattus norvegicus) (UniProt Q9R1A7). Nature of the assay: qHTS assay for small molecule activators of the rat pregnane X receptor (rPXR) signaling pathway (AID 651751; call rule not given here; also: 0% is about no effect). The following applies: rPXR reporter cells, luciferase (One-Glo), 24 h.
Assay [18] is described as follows: Cell Viability - LYMP2-009 (AID 968).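 Also: 0% = DMSO alone and the full-kill end = tetraoctylammonium bromide at 92 µM; nearly all actives have a fitted effect of over 55% in size.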 The following applies: LYMP2-009 lymphoblastoid cell viability; series mostly up to 92.2 µM.
A short description of assay [19]: Cell Viability - LYMP2-011 (AID 969).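 Also: cells exposed to compound for 24 hours; 0% = DMSO only and full inhibition = 92 µM tetraoctylammonium bromide; nearly all actives have a fitted effect of over 60% in size.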 The following applies: LYMP2-011 lymphoblastoid cells viability; series mostly up to 92.2 µM. In a few lines: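 2500 cells/well in complete medium, compound-treated 24 h at 37 C. Viability read as intracellular ATP by CellTiter-Glo luminescence after 30 min at room temperature. AC50 from Hill fits of qHTS concentration-response data.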

The target of assay [20] is Vitamin D3 receptor (Homo sapiens) (UniProt P11473). Nature of the assay: qHTS assay for small molecule agonists of vitamin D receptor signaling (AID 588543; calls by dose curve;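 also: 0% = DMSO basal and 100% = reference agonist control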). The following applies: HEK293T VDR-UAS-bla, beta-lactamase ratio, 16 h; series mostly up to 76.8 µM. In a few lines: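 VDR-UAS-bla HEK293T cells, 2000/well, 2% charcoal-stripped FBS; compound titration 16 h at 37 C; CCF4 beta-lactamase ratio read. Normalized to 50 nM 1-alpha,25-dihydroxyvitamin D3 (100%) and DMSO; Hill fit gives EC50, efficacy.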

Several values for one entry are separate records, joined by “and”; a condition that tells them apart may be missing. Equal values may be shown once. Unmarked numbers belong to inactive results. Results filed as inconclusive are left out. Activity calls are given as the source filed them. Unless noted, calls follow the shape of the dose curve; as a rule, active = well fitted curve in the direction sought with a large enough effect; inconclusive = small, poorly fitted or top-dose-only effect, or another doubt; inactive = no such curve, though single readings can be large; an effect the other way counts as inactive or inconclusive.

Vitamin D3 receptor (Homo sapiens), sequence (P11473 whole entry, looked up): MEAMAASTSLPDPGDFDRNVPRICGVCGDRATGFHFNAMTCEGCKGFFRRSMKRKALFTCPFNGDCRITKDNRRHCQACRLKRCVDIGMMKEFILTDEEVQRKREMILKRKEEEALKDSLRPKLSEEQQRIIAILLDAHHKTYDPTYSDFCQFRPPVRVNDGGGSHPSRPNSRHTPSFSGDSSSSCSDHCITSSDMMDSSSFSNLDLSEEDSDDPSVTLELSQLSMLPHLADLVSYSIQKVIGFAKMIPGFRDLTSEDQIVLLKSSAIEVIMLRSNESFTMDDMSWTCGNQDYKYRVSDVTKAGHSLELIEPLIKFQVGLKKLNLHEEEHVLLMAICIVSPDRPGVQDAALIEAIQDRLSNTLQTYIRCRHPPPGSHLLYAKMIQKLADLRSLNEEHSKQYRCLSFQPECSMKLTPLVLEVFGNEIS
Peroxisome proliferator-activated receptor gamma (Homo sapiens), sequence (P37231 whole entry, looked up): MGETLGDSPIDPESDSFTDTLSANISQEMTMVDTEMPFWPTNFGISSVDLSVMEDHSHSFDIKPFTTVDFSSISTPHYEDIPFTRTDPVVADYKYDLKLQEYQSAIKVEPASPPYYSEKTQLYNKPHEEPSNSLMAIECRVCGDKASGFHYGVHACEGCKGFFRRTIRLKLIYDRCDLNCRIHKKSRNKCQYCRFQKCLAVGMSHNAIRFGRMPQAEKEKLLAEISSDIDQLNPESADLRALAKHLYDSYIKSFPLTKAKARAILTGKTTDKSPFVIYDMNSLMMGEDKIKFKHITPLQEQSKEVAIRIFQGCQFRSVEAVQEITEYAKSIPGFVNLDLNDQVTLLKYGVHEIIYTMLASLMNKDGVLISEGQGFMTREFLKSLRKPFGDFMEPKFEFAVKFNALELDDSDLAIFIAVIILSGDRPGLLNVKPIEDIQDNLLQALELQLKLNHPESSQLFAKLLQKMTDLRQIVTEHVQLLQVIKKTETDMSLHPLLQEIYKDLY
Nuclear receptor subfamily 1 group I member 2 (Rattus norvegicus), sequence (Q9R1A7 whole entry, looked up): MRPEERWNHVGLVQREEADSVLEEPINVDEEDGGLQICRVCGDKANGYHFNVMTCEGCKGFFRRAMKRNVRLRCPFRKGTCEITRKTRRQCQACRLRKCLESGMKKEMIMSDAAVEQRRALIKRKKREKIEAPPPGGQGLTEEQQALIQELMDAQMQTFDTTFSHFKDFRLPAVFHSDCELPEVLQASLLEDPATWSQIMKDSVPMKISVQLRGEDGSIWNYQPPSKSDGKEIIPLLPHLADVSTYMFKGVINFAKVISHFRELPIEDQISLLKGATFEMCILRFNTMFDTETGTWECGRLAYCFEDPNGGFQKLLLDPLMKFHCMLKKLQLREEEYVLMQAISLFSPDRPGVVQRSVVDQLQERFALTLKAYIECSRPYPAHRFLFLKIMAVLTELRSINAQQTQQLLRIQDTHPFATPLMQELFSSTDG
Retinoic acid receptor RXR-alpha (Homo sapiens), sequence (P19793 whole entry, looked up): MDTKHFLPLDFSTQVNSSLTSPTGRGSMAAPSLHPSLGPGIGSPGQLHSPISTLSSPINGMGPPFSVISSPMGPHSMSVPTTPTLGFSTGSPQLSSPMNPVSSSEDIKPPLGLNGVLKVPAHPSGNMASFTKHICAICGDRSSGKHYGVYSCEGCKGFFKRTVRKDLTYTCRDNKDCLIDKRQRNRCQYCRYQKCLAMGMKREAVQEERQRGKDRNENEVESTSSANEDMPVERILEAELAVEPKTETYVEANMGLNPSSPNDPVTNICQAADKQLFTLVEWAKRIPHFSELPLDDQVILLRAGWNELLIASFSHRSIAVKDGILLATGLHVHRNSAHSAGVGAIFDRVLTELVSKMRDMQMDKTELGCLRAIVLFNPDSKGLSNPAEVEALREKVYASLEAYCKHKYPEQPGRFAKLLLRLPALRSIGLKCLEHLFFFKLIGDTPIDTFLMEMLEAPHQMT

With `O=[N+]([O-])c1ccccc1O`, in assay [1], the Potency is above 92 µM. In addition, the Potency result in assay [2], in assay [3], in assay [5], in assay [10], in [11] and in assay [12] was “inactive” in each case. Moreover, the Potency entry in assay [13] was “inactive”. Also, the molecule was classed as inactive in assay [4], in assay [6], in assay [7], in [8], in [9] and in [14]. Also, the results for the max response in assay [15] and in assay [17] were -20.2% and 0.314%, respectively. For the same molecule, in assay [16], the activation was 0.0323%.
Take `CCOS(C)(=O)=O`: the Potency entry in assay [3], in assay [5], in assay [18], in assay [19], in [11] and in assay [12] was “inactive” each time. For the same molecule, the Potency entry in assay [13] is “inactive”. Further, the call in [4], in assay [6], in [7], in [14] and in [20] was inactive. The results for the max response in assay [15] and in [17] were -0.383% and 1.86%, respectively. The activation in assay [16] is 0.384%.
For the molecule `BrC(Br)Br`, the Potency in assay [1] was above 92 µM. The Potency result in assay [3], in [18], in assay [19], in assay [10], in assay [11] and in [12] was “inactive” each time. Moreover, in assay [13], the Potency entry is “inactive”. The molecule was classed as inactive in [4], in assay [6], in [7], in [8], in assay [14] and in assay [20]. For the same molecule, the max response in assay [15] was 20%; in [17], 0.0785%. The activation in [16] is 2.01%.
In the case of `Cc1ccc(N)cc1N`, the Potency in [1] was above 92 µM; in [16] it was 44.7 µM (active). Also, the Potency entry in assay [2], in assay [5], in assay [19], in assay [11] and in [13] was “inactive” each time. The result in assay [4], in [6], in assay [7], in assay [8], in [9] and in [14] was inactive. Moreover, in [20], the result was inactive. The max response in [15] is 9.25% and -0.891%; in assay [17], 12.5% and 3.01%.
Consider `O=C(O)C(Br)CBr` (centres undefined), for which the Potency in [1] was above 92 µM. Also, the Potency result in assay [2], in assay [5], in [18], in assay [19], in assay [10] and in assay [11] was “inactive” in each case. In assay [12], the Potency result is “inactive”. Further, the call in assay [4], in assay [7], in [8] and in assay [9] was inactive. For the same molecule, in assay [16], the activation was 2.43%. In addition, in assay [17], the max response was -3.61%.
